Source: PubChem BioAssay
CendR NRP1 mod – NRP-1/CendR interaction modulation. O14786. inhibition, % at 25 µM. 360,000 tested, 0.85% active. FAM-RPARPAR peptide binding to NRP-1, fluorescence polarization;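 active = inhibition or corrected inhibition above about 18%, plus a signal ratio from 0.5 to 1.5, limit read from the data, passing the limit was not always enough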
MIN6 prolif – inducers of beta-cell replication in MIN6 cells; MIN6 cells proliferation, ATPlite luminescence, 48 h; cells starved in 0.2% serum; 100% = growth in 10% serum; 330,000 tested, 0.29% active; proliferation, % at 10 µM;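 active = compounds whose signal lies at least 3.5 SD above the mean of all wells on their plate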;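 note: 0% = DMSO-treated cells in low-serum medium and 100% = 10% serum control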
A3A deaminase – blocks human APOBEC3A ssDNA deamination; 330,000 tested, 0.41% active; inhibition, % at 20 µM; recombinant A3A, FAM/TAMRA ssDNA deamination fluorescence;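 active = at least 40% inhibition at 20 µM here, with at most 30% in a related deaminase screen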;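 note: plate controls were A3A with DMSO for no effect and wells lacking A3A enzyme for full effect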
Target sequence (P31941 whole entry, looked up): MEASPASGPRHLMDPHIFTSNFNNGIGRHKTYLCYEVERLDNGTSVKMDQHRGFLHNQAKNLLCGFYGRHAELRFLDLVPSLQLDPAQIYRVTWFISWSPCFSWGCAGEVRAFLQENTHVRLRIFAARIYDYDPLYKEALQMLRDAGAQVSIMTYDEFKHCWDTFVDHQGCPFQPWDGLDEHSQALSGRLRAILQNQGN
A3G deaminase – inhibitors of human APOBEC3G DNA deaminase; Q9HC16; recombinant A3G, ssDNA deamination FAM/TAMRA fluorescence; inhibition, % at 20 µM; 330,000 tested, 0.28% active;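 active = inhibition of at least 40% at 20 µM, with no more than 30% in the related APOBEC3A deaminase screen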;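 note: plate controls were DMSO wells with A3G for no effect and wells lacking A3G enzyme for full effect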
Target sequence (Q9HC16 whole entry, looked up): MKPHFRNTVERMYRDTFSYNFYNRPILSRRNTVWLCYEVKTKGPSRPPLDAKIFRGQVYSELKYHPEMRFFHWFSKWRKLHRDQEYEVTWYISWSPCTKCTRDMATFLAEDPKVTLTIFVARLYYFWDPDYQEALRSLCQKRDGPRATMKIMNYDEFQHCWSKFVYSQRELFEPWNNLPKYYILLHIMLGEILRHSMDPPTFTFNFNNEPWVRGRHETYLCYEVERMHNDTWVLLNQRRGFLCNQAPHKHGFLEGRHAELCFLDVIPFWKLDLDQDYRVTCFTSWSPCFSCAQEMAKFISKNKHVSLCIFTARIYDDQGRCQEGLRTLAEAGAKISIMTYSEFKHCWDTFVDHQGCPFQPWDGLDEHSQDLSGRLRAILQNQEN
VLA-4 inh – inhibition in a human VLA-4 binding assay | P13612 | VLA-4 expressing cells, ligand binding flow cytometry | inhibition, % (about 7 µM as worked out from the volumes in the protocol) | 330,000 tested, 0.2% active | AID 2557; in the data active = inhibition above about 50%
APOBEC3A confirm – confirmation of human APOBEC3A DNA deaminase inhibitors | shares compounds with A3A deaminase | recombinant A3A, ssDNA deaminase UDG fluorescence assay | inhibition, % at 20 µM | 1,400 tested, 63% active;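 active = inhibition reaching a set limit, 80% of the first screen's cutoff, at 20 µM in any replicate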;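 note: plate controls were DMSO wells with A3A for no effect and wells lacking A3A enzyme for full effect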
UDG ctr A3A – counter-screen for APOBEC3A inhibitors: UDG | shares compounds with A3A deaminase | UDG counterscreen, FAM/TAMRA uracil oligo fluorescence | inhibition, % at 20 µM | 1,000 tested, under 10 active | AID 504714; call rule not given here
The depositor's hits bear a star; . = not tested or not shown. A selection: hits, their analogues and other compounds. The true share with any hit is near 1.8%.

SMILES	CendR NRP1 mod	MIN6 prolif	A3A deaminase	A3G deaminase	VLA-4 inh	APOBEC3A confirm	UDG ctr A3A
O=C(COC(=O)c1ccc(F)c(S(=O)(=O)N2CCOCC2)c1)NC1CCCCC1	-3.9	4.2	-3.4	-5.4	6.5	.	.
Cc1cc(C)n2nc(SCC#N)nc2n1	-14.2	-3.4	97.1*	3.6	12.6	-1.2	.
CSc1nc(Cl)c(Br)c(Nc2c[nH]c(=O)[nH]c2=O)n1	6.8	.	.	.	.	.	.
CCN1C(=NCCCCO)N[C@@H](c2cccc(F)c2)C(C(=O)OC)=C1C	9.9	-2.4	50.6*	5.9	37.1	58.5*	-0.4
CSc1nc2c(c(=O)[nH]c(=O)n2C)n1Cc1ccccc1Cl	1.2	-1.4	-3.6	-7.2	13.2	.	.
COc1ccc(S(=O)(=O)N2CCOCC2)cc1NC(=O)/C=C/c1ccccc1	-2.7	-0.5	0.2	-3.7	.	.	.
CC(C)n1nccc1NC(=O)Nc1ccccc1	1.7	-3.2	-3.7	-7.8	5.7	.	.
O=C(NCc1ccc2c(c1)OCO2)c1cc2ncc(Br)cn2n1	5.4	-1.8	92.7*	10.4	7.7	82.7*	-1.1
CCN(CC)CCNC(Cc1ccccc1)c1cccc(OC)c1 (centres undefined)	-3.1	.	.	.	.	.	.
CCC(C)(C)n1nnnc1C(c1cc(OC)ccc1OC)N1CCN(Cc2ccccc2)CC1 (centres undefined)	3.2	1.5	-0.9	-5.7	4.5	.	.
Cc1ccc2nc(C)c3c(c2c1)COC3	2.0	0.0	62.2*	-5.0	16.1	-0.5	4.0
CCc1ccc(C(=O)NNC(=O)CN2C(=O)NC(CC)(c3ccccc3)C2=O)cc1 (centres undefined)	1.0	-2.9	-1.6	-9.6	4.6	.	.
COC(=O)c1ccc(Cn2c(C)cc(C)[n+]2C)o1	-2.4	-0.9	51.6*	29.3	0.8	71.7*	-3.2
N=C1/C(=C/c2ccco2)C(=O)N=C2SC(CC(=O)N3CCCC3)=NN12	-11.3	-5.7	51.4*	27.3	-1.2	42.3*	1.2
CC(=O)c1ccc(OCCCC(=O)NC2CCCCC2C)cc1 (centres undefined)	10.0	-1.5	-1.9	-6.2	9.0	.	.
CC(OC(=O)c1cc(=O)[nH]c2ccccc12)C(=O)NC1CCCCC1C (centres undefined)	7.4	-0.9	-0.1	-6.8	1.0	.	.
CC(=O)Oc1cccc2c1C(=O)c1c(OC(C)=O)cc(C(=O)O)cc1C2=O	9.2	-1.1	3.9	36.9	2.0	.	.
CC(C)CN(C(=O)CCCc1nc2ccccc2c(=O)[nH]1)c1c(N)n(Cc2ccccc2)c(=O)[nH]c1=O	2.1	-1.1	42.2*	4.2	-0.1	2.0	.
COc1ccc(NC(=O)/C(C#N)=C\c2ccc(N3CCOCC3)o2)cc1	132.6	-4.5	-9.6	-19.9	13.6	.	.
Cc1c(Br)c([N+](=O)[O-])nn1C(C)C(=O)NCc1cccs1 (centres undefined)	3.4	-2.9	1.4	-2.2	14.9	.	.
Cc1ccccc1C(=O)NC1CC2CCCC(C1)N2C(=O)Nc1ccccc1 (centres undefined)	5.7	0.0	-1.2	-5.7	2.3	.	.
CC1CCCC(C)N1C(=O)COC(=O)CNC(=O)c1sc2ccccc2c1Cl (centres undefined)	9.3	-2.4	-2.7	-0.9	-5.4	.	.
CC1(C)CC(N2CCCC2)=CC(=[N+]2CCCCCC2)C1	15.8	-5.6	62.4*	25.8	18.4	68.2*	-0.1
CCC(C)NC(=O)CSc1ccc(Cl)cc1 (centres undefined)	-6.5	-1.4	-1.5	-0.2	-3.8	.	.
CCCCCCNC(=O)c1cc(-c2ccco2)nc2ccccc12	-21.9	-4.7	61.6*	20.9	7.5	54.1*	-0.1
SMILES	CendR NRP1 mod	MIN6 prolif	A3A deaminase	A3G deaminase	VLA-4 inh	APOBEC3A confirm	UDG ctr A3A
O=C(CSc1ncccn1)N1CCN(C(c2ccccc2)c2ccccc2)CC1	-20.0	0.1	47.3*	8.0	13.8	69.9*	-2.0
C[N+](C)(C)C/C=C1/COCO1	10.6	-1.5	48.4*	17.9	17.6	75.7*	4.1
CCCOc1ccc(C(=O)Nc2ccccc2[N+](=O)[O-])cc1	3.9	3.6	75.6*	-2.0	1.2	-8.0	-3.4
COc1cccc(NC(=O)CN(C)C(=O)CCCc2nc3ccccc3c(=O)[nH]2)c1	5.7	3.9	-2.4	-2.2	-1.2	.	.
Cc1ccccc1NC(=O)N(C(C)C)C(C)C	13.4	-0.7	83.2*	-3.7	2.4	-1.6	-2.5
CNC(=O)c1cc(Cl)c(OC)c(OC)c1	-3.8	-2.6	56.9*	12.0	-9.2	11.6	.
O=[N+]([O-])c1ccccc1/C=N/NC1=NCCN1	-2.7	-2.4	50.3*	18.7	7.5	63.6*	5.2
CCc1cccc(C)c1NC(=O)CSc1n[nH]c(N)n1	10.5	2.4	2.5	-1.0	7.6	.	.
CCCNC(=O)N1C[C@H](O)COC[C@@H]2O[C@@H](CC(=O)NCCCN3CCOCC3)CC[C@H]21	5.9	.	.	.	.	.	.
CCC1=C(OC(=O)N(CC)CC)N2C(=O)OC(=NCC3CC3)[C@]2(Cc2ccccc2)[C@H]2C1=CC[C@H]1C(=O)N(CC)C(=O)[C@H]12	13.5	-3.5	-2.1	-6.5	20.2	.	.
CC[C@]1(C(=O)OC)[C@H]2C(=O)N(C)C(=O)[C@H]2[C@H]2CN=C(SCc3ccc(C(=O)OC)cc3)N21	8.2	.	5.8	5.5	.	.	.
COc1cccc(C(=O)N/N=C/c2ccc(Oc3ccc([N+](=O)[O-])cn3)c(OC)c2)c1	-0.3	-3.0	59.2*	19.2	2.4	61.6*	-2.4
Cc1ccccc1C[n+]1cccc2ccccc21	9.2	2.3	-5.1	-8.0	13.6	.	.
O=C(CSc1c2c(nc3ccccc13)CCCC2)NCc1ccco1	-8.4	3.3	-2.6	-9.5	6.9	.	.
CC(C)CC1CCCCC1OC(=O)C[N+]1(C)CCCCC1 (centres undefined)	3.6	-1.7	81.4*	20.0	8.8	74.7*	-3.2
N=C1/C(=C/c2ccc(Br)o2)C(=O)N=C2SC(CC(=O)N3CCCC3)=NN12	-63.2	-3.3	43.4*	17.9	-2.2	45.0*	.
COc1ccc2c(c1)N(C)/C(=C/c1cccc[n+]1C)S2	-15.6	-7.1	57.2*	21.2	-281.9	87.8*	-2.5
Cc1ccc(C)c(NC(=O)CSc2ncnc3nc[nH]c23)c1	-7.1	0.1	47.2*	5.0	-1.6	30.9*	-2.6
CCCCn1c(N)c(N(CC(C)C)C(=O)c2ccc(Br)s2)c(=O)[nH]c1=O	12.2	1.4	-0.2	-9.3	7.8	.	.
NC(=O)c1ccc(NC(=O)COC(=O)c2ccc3c(c2)OCO3)cc1	3.5	7.3	-4.8	-10.0	18.5	.	.
CCN(CC)c1ccc2cc(C(C)=O)c(=O)oc2c1	-39.8	1.1	0.8	-2.0	-10.1	.	.
CCN1C(=NCCOC)N[C@@H](c2cccc(F)c2)C(C(=O)OC)=C1C	21.6	-0.7	58.9*	16.0	12.5	70.7*	-3.2
